Shown is part of a subset that was picked to be rich in hits.
PKM2 inh – inhibitors of human pyruvate kinase M2 | Potency, µM (series often up to 57.5 µM), hits mostly inhibitors | actives 0.058% (n = 260,000) | purified PKM2, ATP generation, Kinase-Glo luminescence | P14618; note: nearly all actives have a fitted effect of over 60% in size
Target sequence (P14618 whole entry, looked up): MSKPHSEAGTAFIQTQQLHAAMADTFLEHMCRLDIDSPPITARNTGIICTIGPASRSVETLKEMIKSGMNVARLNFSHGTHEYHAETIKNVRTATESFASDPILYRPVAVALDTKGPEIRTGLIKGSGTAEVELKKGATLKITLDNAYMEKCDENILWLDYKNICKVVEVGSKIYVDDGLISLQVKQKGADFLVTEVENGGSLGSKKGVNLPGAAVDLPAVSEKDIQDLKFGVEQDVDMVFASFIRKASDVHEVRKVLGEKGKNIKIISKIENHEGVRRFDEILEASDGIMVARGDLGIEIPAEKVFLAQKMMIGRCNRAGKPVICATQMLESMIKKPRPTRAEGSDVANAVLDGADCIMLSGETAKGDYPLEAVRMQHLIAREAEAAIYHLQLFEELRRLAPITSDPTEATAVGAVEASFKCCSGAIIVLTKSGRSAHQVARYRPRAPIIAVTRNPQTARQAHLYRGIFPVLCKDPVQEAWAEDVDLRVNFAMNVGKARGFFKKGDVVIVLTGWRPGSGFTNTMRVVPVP
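Coupled luciferase luminescence (Kinase-Glo) detects ATP generated from 0.1 mM ADP and 0.5 mM PEP in imidazole buffer pH 7.2 with KCl, MgCl2; 1 h at room temperature. Enzyme at intermediate activity; normalized to uninhibited and no-enzyme controls.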
PKM2 inh CRC – PKM2 (human) inhibition, concentration-response confirmation; shares compounds with PKM2 inh; actives 50% (n = 55); Potency, µM (doses to about 57.5 µM), most hits filed as inhibitors; purified hPK-M2, Kinase-Glo ATP luminescence, 1 h
PKM2 FLuc cs – firefly luciferase inhibition counter-screen | shares compounds with PKM2 inh | Kinase-Glo firefly luciferase, luminescence, 8 min | Potency, µM (highest dose often 57.5 µM), actives largely listed as inhibitors | actives 30% (n = 55) | AID 2265
PKM2 inh LDH – PKM2 (human) inhibition, NADH coupled readout; shares compounds with PKM2 inh; purified hPK-M2, LDH-coupled NADH fluorescence kinetic; Potency, µM (top dose mostly 57.5 µM), most hits filed as inhibitors; 55 tested, under 10 active; AID 2267
Of the large screens only hits and unclear results are named; the others gave an inactive call (follow-up assays come after a bar, where shown). Calls come from the whole dose curve; as a rule, active = well fitted curve in the direction sought with a large enough effect; inconclusive = small, poorly fitted or top-dose-only effect, or another doubt; inactive = no such curve, though single readings can be large; an effect the other way counts as inactive or inconclusive.

CCCCNS(=O)(=O)c1ccc2nc(SCC(=O)c3ccc(C#N)cc3)[nH]c2c1	none
Cc1ccc(-n2[nH]c(C)c(/C=N/n3c(C)nc4ccccc4c3=O)c2=O)cc1	PKM2 inh 12.6µM
Cc1cc(N2C(=O)C=CC2=O)c([N+](=O)[O-])cc1C	none
Cc1ccc(/C(N)=N/OC(=O)Cc2cccc3ccccc23)cc1	none
COc1cc(C(c2nnnn2C(C)(C)C)N2CCN(c3nc4ccccc4s3)CC2)ccc1O (stereo not drawn)	none
Cc1ccc(-c2nn(-c3ccccc3)cc2C2SCC(=O)N2Cc2ccccc2)o1 (stereo not drawn)	none
Cc1ccc(Nc2c(-c3ccsc3)nc3c(C)cccn23)cc1	none (no result: PKM2 inh) | PKM2 inh CRC inactive | PKM2 FLuc cs inactive | PKM2 inh LDH inconclusive
CCCOc1ccccc1NC(=O)/C=C/C(N)=O	none
COc1ccc(-n2c(=O)c3c4c(sc3n(CC(N)=O)c2=O)CCCCC4)cc1	none
OC(C#Cc1ccccn1)c1cccs1 (stereo not drawn)	none
CCc1nnc(NC(=O)CSc2nnc3ncccn23)s1	none
Cc1ccc(Nc2c(-c3ccsc3)nc3cccc(C)n23)cc1	none (no result: PKM2 inh) | PKM2 inh CRC inactive | PKM2 FLuc cs inactive | PKM2 inh LDH inconclusive
Cc1ccn2c(NCc3ccco3)c(-c3ccccc3)nc2c1	none (no result: PKM2 inh) | PKM2 inh CRC inactive | PKM2 FLuc cs inactive | PKM2 inh LDH inconclusive
O=C(c1ccc2c(c1)OCCO2)N1CCN(Cc2ccccc2)CC1	none
Cc1ccc(-c2cc(-c3ccc(F)cc3)c(C#N)c(N)n2)o1	none
CCOc1ccc(C(=O)Nc2cc(C)ccn2)cc1	PKM2 inh 14.1µM
Cc1nc(N/N=C/c2ccccn2)sc1C	PKM2 inh 7.94µM | PKM2 inh CRC 9.19µM | PKM2 FLuc cs 5.17µM | PKM2 inh LDH inactive
O=C1CC(c2ccco2)Cc2c1cnn2-c1nc2ccccc2s1 (stereo not drawn)	none
O=C(CSc1ccc(-c2ccco2)nn1)c1ccccc1	none
O=C(c1cccc(S(=O)(=O)Nc2ccc(Br)cc2)c1)N1CCC1	none
CS(=O)(=O)N(CC(=O)N/N=C/c1cc2c(cc1Br)OCO2)c1ccccc1Br	none
COc1ccc(CCNC(=S)N2CCN(S(=O)(=O)c3ccccc3F)CC2)cc1	none
COc1ccc(-c2nc(C#N)c(NC(C)c3ccccc3)o2)cc1OC (stereo not drawn)	none
O=C(CNC(=O)c1ccc2ccccc2c1)OCC(=O)N1CCN(S(=O)(=O)c2ccc3ccccc3c2)CC1	none
COC(=O)c1ccc(C(=O)OC)c(NC(=O)CSc2cccc[n+]2[O-])c1	none
Cc1ccccc1Nc1c(-c2ccc(Cl)s2)nc2ccccn12	none (no result: PKM2 inh) | PKM2 inh CRC inactive | PKM2 FLuc cs inactive | PKM2 inh LDH inconclusive
Cc1nc(CCN2C(=O)c3ccccc3C2=O)cs1	none
Cc1cccc(Cn2c(SCC(=O)Nc3ccccc3)nc3c2c(=O)[nH]c(=O)n3C)c1	none
CN(Cc1ccon1)Cc1cn(C)nc1-c1cccc(Cl)c1	PKM2 inh 10µM | PKM2 inh CRC inactive | PKM2 FLuc cs inactive | PKM2 inh LDH inactive
O=S(=O)(c1ccc(F)cc1F)N1CCCN(c2ccc(C(F)(F)F)cn2)CC1	none
COC(=O)c1cc(C)nc(Sc2ccccc2N)n1	none
COc1ccccc1N1C(=O)C=C(Sc2nc(C)cc(C)n2)C1=O	none
COc1ccccc1CN(Cc1cc2c(C)ccc(C)c2[nH]c1=O)Cc1nnnn1Cc1ccco1	none
Cc1ccccc1S(=O)(=O)Nc1ncnc2ccccc12	none
Cc1ccc(S(=O)(=O)Nc2cccc3ncccc23)s1	none
O=C(Nc1cccc(S(=O)(=O)N2CCOCC2)c1)c1cnccn1	none
O=C(CSc1n[nH]c(-c2cccs2)n1)N1CCN(S(=O)(=O)c2ccc3ccccc3c2)CC1	none
Cc1ccc(-c2nnn(CC(=O)N(CC(=O)NCc3ccccc3)c3cccc(C)c3C)n2)o1	none
Cc1ccc(-c2nc3ccc(Cl)cn3c2Nc2ccccc2)o1	none (no result: PKM2 inh) | PKM2 inh CRC inactive | PKM2 FLuc cs inactive | PKM2 inh LDH inactive
COc1cc(/C=C2\SC(=O)N(CCNC(=O)c3sc4cc(F)ccc4c3Cl)C2=O)cc(OC)c1OC	none
O=C(OCc1ccc(Cl)cc1Cl)c1cccnc1Cl	none
COCCCNC(=S)N/N=C/c1ccc(O)cc1	none
CC1(C)CC2CC(C)(CN2C(=O)C23CCC(C)(C(=O)O2)C3(C)C)C1 (stereo not drawn)	none
CCc1sc(C(C2C(=O)CC(C)(C)CC2=O)C2C(=O)CC(C)(C)CC2=O)cc1[N+](=O)[O-]	none
CNC(=S)N1CCN(S(=O)(=O)c2ccc3ccccc3c2)CC1	none
Cc1ccc2nc(-c3ccc(C)o3)c(NC3CCCC3)n2c1	none (no result: PKM2 inh) | PKM2 inh CRC inactive | PKM2 FLuc cs inactive | PKM2 inh LDH inconclusive
CCOc1ccc(-c2nnc(SCC(=O)Nc3cc(C)on3)o2)cc1	none
Cc1ccc(C2/C(=C(/O)c3ccc(Br)cc3)C(=O)C(=O)N2Cc2ccco2)o1 (stereo not drawn)	none
O=C(Nc1ccc2[nH]c(=O)[nH]c2c1)c1cccc([N+](=O)[O-])c1	none
CN1C(=O)c2cccc3c(S(=O)(=O)Nc4ccccc4F)ccc1c23	none
CCOC(=O)c1[nH]c2ccccc2c1N=CN(CC)CC	none
CC1C/C(=C/c2ccccn2)C(=O)/C(=C/c2ccccn2)C1 (stereo not drawn)	none
O=S(=O)(c1ccc(F)cc1)N1CCN(S(=O)(=O)c2cccs2)CC1	none
CC(=O)Nc1sc(N/N=C\c2ccccc2F)nc1-c1cccs1	none
CC(=O)CC1(OC(C)=O)C(=O)N(C)c2ccccc21 (stereo not drawn)	none
Cc1ccc(S(=O)(=O)CCSc2nc(C)cc(C(F)(F)F)c2C#N)cc1	none
Cc1ccc(-c2csc(Nc3ccc(S(N)(=O)=O)cc3)n2)o1	none
COC(=O)c1ccc(CN(c2ccc(C)cc2)S(=O)(=O)c2ccc3c(c2)OCCO3)o1	none
Cc1oc(C)c2c(=O)ccc3c(c12)OC(N)=C(C#N)C3c1ccc(F)cc1 (stereo not drawn)	none
C=CCSc1nc2ccccc2n1Cc1nnc(-c2cccs2)o1	none
Cc1ccc2nc(-c3ccc(C)o3)c(Nc3ccc4c(c3)OCO4)n2c1	none (no result: PKM2 inh) | PKM2 inh CRC inactive | PKM2 FLuc cs inactive | PKM2 inh LDH inactive
Cc1cc(C)cc(NS(=O)(=O)c2ccc3[nH]c(=O)[nH]c3c2)c1	none
COc1ccc(C(C)(C)C)cc1NC(=O)c1[nH]c(C)c(C(C)=O)c1C	none
Cc1cccc(NS(=O)(=O)c2ccc3c(c2)oc(=O)n3C)c1C	none
COCC(=O)N1CCC(n2nnc3cc(C(F)(F)F)ccc32)CC1	none
Cc1ccc2nc(-c3ccc(C)o3)c(Nc3ccc(F)cc3)n2c1	none (no result: PKM2 inh) | PKM2 inh CRC inactive | PKM2 FLuc cs inactive | PKM2 inh LDH inconclusive
COc1ccc(Nc2c(-c3ccc(C)o3)nc3ccccn23)cc1	none (no result: PKM2 inh) | PKM2 inh CRC inactive | PKM2 FLuc cs inactive | PKM2 inh LDH inactive
O=C(NCc1ccc(/C=c2\sc3n(c2=O)CCN=3)o1)C(=O)Nc1ccccc1	none
O=C(COC(=O)c1ccc(S(=O)(=O)Nc2ccccc2)cc1)NCc1ccco1	none
O=C(COC(=O)C1CC1)NC(=O)NCc1ccccc1	none
Cc1ccc(-c2nc3cnccn3c2Nc2ccc3c(c2)OCCO3)o1	none
